Experimental data reported in PubChem BioAssay (NCI).
Where “and” joins values, the source holds several entries; their conditions need not be identical. Equal entries are not always repeated. This is part of a sample that, as a whole, favours compounds with a hit. Of some 83,000 tested, about 20% had one in any assay.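 Results are percent growth after 48 hours of single-concentration exposure. 100 means growth as in untreated cells, lower positive values show inhibition; negative values down to -100 show cell death.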 Calls of active or inactive are those of the source.

The compounds below were run on NCI-H226 lung (assay: NCI-60 one-dose screen, 48 h (100 = growth as untreated, 0 = no growth, -100 = all killed)). Conditions: 10 µM.
Protocol: Growth inhibition of the NCI-H226 human Non-Small Cell Lung tumor cell line is measured as a screen for anti-cancer activity. Cells are grown in 96 well plates and exposed to the test compound for 48 hours. Compounds are tested at a single concentration, which is 10^-5 M for most compounds. The reported endpoint is percent growth (GI% or GIPRCNT), where numbers from 0 - 100% represent growth inhibition, and numbers from -100% - 0 represent cell death. For example, a value of 40 represents 60% growth inhibition. A value of 0 means no net growth occurred over the course of the experiment. A value of -40 indicates 40% of cells at the beginning of the experiment died by the end of the experiment. A value of -100 means all cells are dead at the end of the experiment.
NCI-60 Human Tumor Cell Lines Screen was performed using the standard one-dose NCI protocol, which is described in more detail at https://dtp.cancer.gov/discovery_development/nci-60/default.htm.
Compounds with GIPRCNT values below 10 were considered active. Activity score was based on GIPRCNT using the following formula: […]
Score is 0 for GIPRCNT values of 100 or above, 50 for GIPRCNT values of 0, and 100 for GIPRCNT values of -100.

SMILES	growth
O=c1ccn2c(n1)OC1CC2OC1COC(c1ccccc1)(c1ccccc1)c1ccccc1 (stereo not given)	102% (inactive)

Same assay, conditions: 10 µM unless noted

SMILES	growth
Cc1nc2c(=O)[nH]c(=S)[nH]c2[nH]c1=O	100% (inactive) and 104% (inactive)
N=C(N)N1CCc2ccccc2C1	97.6% (inactive) and 108% (inactive)
c1ccc2c[n+](Cc3ccc4ccccc4n3)ccc2c1	85.8% (inactive)
C(=N\OCCc1ccccc1)/c1ccccn1	121% (inactive) and 108% (inactive)
NCCSSC/C=C\CSSCCN	90.1% (inactive)
CC(=O)Nc1ccc(OC(C)=O)cc1	5.48% (active) and 98.2% (inactive)
Nc1ccc(O)c(C(=O)O)c1	95.4% (inactive) and 92.4% (inactive) and 116% (inactive)
N#Cc1c[nH]n2ccnc12	96% (inactive)
CCOC(=O)CN1CCC(C(=O)OCC)CC1	107% (inactive)
O=C(O)C1CSCN1 (stereo not given)	113% (inactive) and 98.5% (inactive)
CCNC1=CC(=O)c2ncccc2C1=O	33.9% (inactive)
CNc1ccc(O)cc1	85.2% (inactive) and 93.6% (inactive)
Cc1c(O)nc(N)[nH]c1=O	106% (inactive)
O=C(c1ccc(Cl)cc1)C1C(c2ccccc2)C1[N+](=O)[O-] (stereo not given)	97.2% (inactive)
O=C1Cc2ccccc2C(=O)N1	101% (inactive)
CC(C)(C)OC(=O)c1ccc(NCc2cc(O)ccc2O)cc1	9.37% (active)
O=C1C(=O)c2ccccc2C(O)=C1CC=C(Cl)Cl	73.4% (inactive) and 63.5% (inactive)
CCOC(=O)c1ccc(N2C(=O)C(Cl)(c3ccccc3)C2c2ccco2)cc1 (stereo not given)	81.1% (inactive)
CCC(=O)Oc1ccc(OCc2ccccc2)cc1	104% (inactive) and 103% (inactive)

SMILES	growth
O=C(/C=C/C=C/c1ccc2c(c1)OCO2)N1CCCCC1	104% (inactive) and 95% (inactive)
COc1ccc(CCn2cnn3c(=O)c4ccccc4nc3c2=O)cc1OC	94.7% (inactive) and 97% (inactive)
CCCCCc1cc[n+](CC(=O)c2ccccc2)cc1	96.8% (inactive) and 89% (inactive)
Nc1c(Cl)cc2c(c1Br)C(=O)c1ccccc1C2=O	99.5% (inactive)
CCOC(=O)c1csc(N)n1	102% (inactive) and 105% (inactive)
CC1OS(=O)OC1C (stereo not given)	103% (inactive) and 101% (inactive)
Cc1ccc(N)cc1S(=O)(=O)O	109% (inactive)
CC(=O)Oc1cc(C)c(OC(C)=O)c(C)c1C	101% (inactive)
N#CC1c2ccccc2C=CN1C(=O)c1ccccc1 (stereo not given)	103% (inactive) and 89.1% (inactive)
Nc1c(S(=O)(=O)O)cc(Br)c2c1C(=O)c1ccccc1C2=O	98.2% (inactive) and 99.6% (inactive)
O=[N+]([O-])c1ccc(N2CCN=N2)cc1	96% (inactive)
Nc1nc(N)c2cc(S(=O)(=O)c3ccccc3)ccc2n1	63.2% (inactive) and 79.3% (inactive)
Clc1ccc(/C=C/c2ccc3ccccc3n2)cc1	84.1% (inactive) and 81.1% (inactive) and 92.6% (inactive)
CCCC(=O)OCC(COC(=O)CCC)OC(=O)CCC	94.5% (inactive)
Cc1cc2ccccc2c2cc3ccccc3cc12	68.4% (inactive)
Cc1ccc(NC(=S)N/C=C(\c2ccccc2)S(=O)Cc2ccccc2)c(C)c1 (stereo not given)	90.2% (inactive)
CN(C)CC(CN(C)C)C(O)c1ccccc1 (stereo not given)	96.6% (inactive)
O=C1c2ccccc2CN1c1ccccc1	98.8% (inactive)
Cc1c(Cl)c(C)c(Cc2c(C)c(Cl)c(C)c(Cl)c2O)c(O)c1Cl	15.7% (inactive)

Same assay, conditions: 100 µM

SMILES	growth
O=c1ccn2c(n1)OC1CC2OC1COC(c1ccccc1)(c1ccccc1)c1ccccc1 (stereo not given)	90.5% (inactive)
